An excerpt weighted towards active compounds, which were near 2.1% of everything screened.
rat GALR2 agon: agonists of rat galanin receptor 2 (GALR2) | Galanin receptor type 2 (Rattus norvegicus), O08726 | cell-based GALR2 agonist screen | activation, % at 10 µM | actives 0.5% (n = 16,000) | AID 833, 2007; in the data active means activation above about 15%
S1P1 agonist: activates the human S1P1 receptor; S1P1 agonist cell-based reporter assay; actives 1.5% (n = 16,000); AID 1044, 2008; activation, % at 4.5 µM; in the data active means activation above about 80%
TLR4 MyD88 blk: inhibitors of human TLR4-MyD88 binding. Cell-based TLR4-MyD88 binding inhibition assay. inhibition, % at 10 µM. actives 0.06% (n = 16,000). AID 811, 2007; in the data active means inhibition above about 45%
OPRK1 antag MB: antagonists of human kappa opioid receptor OPRK1, Maybridge library. OPRK1 cells, antagonist mode, fluorescence readout. inhibition, % at 9 µM. actives 0.4% (n = 16,000). Kappa-type opioid receptor (Homo sapiens), P41145; in the data active means inhibition above about 50%
Target sequence (P41145 whole entry, looked up): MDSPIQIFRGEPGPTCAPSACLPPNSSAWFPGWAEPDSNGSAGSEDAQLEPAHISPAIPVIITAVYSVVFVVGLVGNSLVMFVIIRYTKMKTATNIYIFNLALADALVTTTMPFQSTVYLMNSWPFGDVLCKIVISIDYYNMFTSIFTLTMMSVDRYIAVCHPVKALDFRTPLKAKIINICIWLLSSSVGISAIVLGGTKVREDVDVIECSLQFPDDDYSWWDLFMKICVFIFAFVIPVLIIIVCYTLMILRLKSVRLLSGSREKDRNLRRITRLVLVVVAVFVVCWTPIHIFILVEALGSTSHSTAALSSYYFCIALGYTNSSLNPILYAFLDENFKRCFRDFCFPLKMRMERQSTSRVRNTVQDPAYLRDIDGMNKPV
Numbers stand for hits; n = inactive; x = no result shown.

SMILES	rat GALR2 agon	S1P1 agonist	TLR4 MyD88 blk	OPRK1 antag MB
Cc1nc2ccc(NC(=O)c3ccccc3C(F)(F)F)cc2o1	n	n	n	n
O=Cc1c(O)c2ccccc2c2ccccc12	n	n	n	72.4
CCOc1ccc2nc(NC(=O)c3ccc([N+](=O)[O-])o3)sc2c1	n	n	n	n
Cc1cc(/C(N)=N/OC(=O)c2cccc(Cl)c2)no1	n	n	n	n
O=C(COc1ccc(SC(F)(F)F)cc1)NNS(=O)(=O)c1cc(Cl)ccc1Cl	n	n	n	n
O=[N+]([O-])c1cc(C2SCCS2)ccc1SCc1ccco1	n	99.5	n	n
O=C(Nc1cc(C(F)(F)F)ccc1N1CCC(C(F)(F)F)CC1)c1cccs1	n	n	n	n
CSc1nc2c(c(-c3cccs3)c1C#N)CCCC2	n	n	n	n
CCOC(=O)[C@@H](N)CCSC	n	n	n	51.8
O=C(Sc1ccc(C(F)(F)F)cn1)c1csc(C2COc3ccccc3O2)n1 (stereo not drawn)	n	n	n	n
Brc1ccc(-c2csc(Nc3ccncc3)n2)cc1	n	n	n	68.2
Cc1cccc(C)c1NC(=O)CCN1CCCCC1	n	n	n	n
CC(ONC(=O)c1cc(C(F)(F)F)cc(C(F)(F)F)c1)C(=O)Nc1ccc(Cl)cc1 (stereo not drawn)	n	110.3	n	n
O=C(NNC(=S)Nc1cccc(C(F)(F)F)c1)c1sc2ccccc2c1Cl	n	96.1	n	n
COC(=O)CO/N=C/c1ccc(Cl)cc1Cl	n	n	n	n
CCOc1ccccc1NC(=O)Nc1cccc(C(=O)O)c1	n	n	n	n
O=C(C1CC1)n1nccc1-c1csc(-c2ccccc2)n1	n	n	n	n
O=[N+]([O-])c1ccc(CSc2ccccc2)cc1	n	n	n	n
CCn1nc(C)cc1-c1nnc(-c2ccccc2Cl)o1	n	n	n	n
Cc1csc(-c2nc(-c3ccc(C(F)(F)F)cc3)no2)c1	n	85.7	n	n
Cc1nc(/C(N)=N/OC(=O)c2c(-c3ccccc3)noc2C)cs1	n	n	n	n
CCOC(=O)Cn1c(=O)c(-c2nc(-c3ccc(Cl)cc3)cs2)cn(C(C)C)c1=O	15.6	n	n	n
OCc1ccc(-c2cc(C(F)(F)F)cc(C(F)(F)F)c2)o1	n	n	n	n
CCn1nc(C)cc1-c1nnc(SCc2ccc(C(F)(F)F)cc2)o1	n	96.9	n	n
NC(=O)CNC(=O)c1cccs1	n	n	n	n
SMILES	rat GALR2 agon	S1P1 agonist	TLR4 MyD88 blk	OPRK1 antag MB
O=c1ccc(-c2ccncc2)n[nH]1	23.2	n	n	n
CSc1nccc(-c2ccc(S(=O)(=O)Nc3cc(C(F)(F)F)cc(C(F)(F)F)c3)s2)n1	n	87.5	n	n
Cc1nc(C(F)(F)F)ccc1C(=O)N1CCSCC1	n	n	n	n
O=[N+]([O-])c1ccc(N2CCCC2)c(Cn2ccnc2)c1	n	n	n	n
Cc1ccc(-c2csc3ncnc(NCc4ccco4)c23)cc1	n	86.8	n	n
O=C(NCc1ccco1)c1ccc(Cl)cc1[N+](=O)[O-]	n	n	n	n
Cc1ccc(CSc2nnc(-c3cnccn3)s2)cc1	n	93.0	n	n
CCOC(=O)c1c(C)csc1NC(=O)c1cccs1	18.6	n	n	n
COCCCNC(=S)NNC(=O)c1c(OC)cc(C(F)(F)F)cc1C(F)(F)F	n	n	n	n
Cc1cc(N=Nc2ccc(Cl)cc2)cc(CN2CCOCC2)c1O	n	95.3	n	n
Fc1ccc2c(c1)/C(=N\Nc1cc(C(F)(F)F)ccc1Cl)CCO2	n	n	n	n
Cn1cnc([N+](=O)[O-])c1Sc1ccc(C(F)(F)F)cn1	34.6	n	n	n
O=C(NNc1c([N+](=O)[O-])cc(C(F)(F)F)cc1[N+](=O)[O-])c1ccccc1-n1cccc1	n	108.9	n	n
CC(C)Oc1cccc(N/C=C(\C#N)S(=O)(=O)c2ccc(Cl)cc2)c1	n	n	n	n
C#Cc1cccc(NC(=O)c2sc3nc4c(c(-c5cccs5)c3c2N)CCCC4)c1	n	n	n	64.7
Cc1nnsc1C(=O)OCc1cc(F)cc(F)c1	n	n	n	n
N#C/C(=N\Nc1ccccc1Cl)S(=O)(=O)c1ccc(Cl)cc1	n	111.5	n	n
O/N=C/c1ccc(-c2cc(C(F)(F)F)cc(C(F)(F)F)c2)o1	n	92.0	n	n
N#C/C(=C\c1ccco1)c1ccc([N+](=O)[O-])cc1	n	n	x	n
COc1c(Cl)cc(Cl)cc1-c1csc(NC(=O)C(Cl)(Cl)Cl)n1	n	88.9	n	n
COc1cccc(-c2c3c([nH]c(=O)c2C#N)CCc2cc(OC)ccc2-3)c1	52.7	n	n	n
CSC(=NCc1sccc1CSc1ccc(Cl)cc1)NC#N	n	96.7	n	n
Nc1c(C(=O)N/N=C/c2ccc3c(c2)OCO3)sc2nnc(-c3ccccc3)c(-c3ccccc3)c12	n	n	n	79.9
COC(=O)c1scc(S(=O)(=O)c2ccc(Cl)cc2)c1C	n	n	n	n
O=C(Nc1ccc(N2CCOCC2)cc1Cl)C1CCN(C(=O)OCc2ccccc2)CC1	n	101.5	n	n
SMILES	rat GALR2 agon	S1P1 agonist	TLR4 MyD88 blk	OPRK1 antag MB
CCOC(=O)c1c(NC(=O)c2ccc([N+](=O)[O-])o2)nc(SC)n1Cc1cccs1	n	86.8	n	n
N#Cc1c(C(F)(F)F)c([N+](=O)[O-])c(-c2cccc([N+](=O)[O-])c2)[nH]c1=O	25.1	n	n	n
Cn1ccnc1CS(=O)(=O)c1cc(Cl)c(Oc2ccc([N+](=O)[O-])cc2Cl)c(Cl)c1	n	104.5	n	n
O=C(CO/N=C/c1ccc(Cl)cc1Cl)NNC(=S)Nc1cc(Cl)ccc1Cl	n	85.8	n	n
CC(C)(C)NC(=S)N/N=C/c1ccco1	n	n	n	n
Cc1[nH]nc2cccc(F)c12	n	n	n	n
COC(=N)c1nccnc1SCc1ccc(F)cc1	n	n	n	n
N#C/C(=N\O)S(=O)(=O)c1ccccc1	n	n	n	n
O=[N+]([O-])c1ccc(-c2nnc(SCc3c(Cl)cccc3Cl)o2)o1	n	n	n	n
CCOC(=O)COc1ccccc1/C=C(\C#N)C(=O)c1ccc(Cl)cc1	n	n	n	n
O=C(Nc1ccc(-c2nnc(-c3ccc(NC(=O)C(Cl)Cl)cc3)o2)cc1)C(Cl)Cl	n	n	n	n
Cc1ccc(NC(=O)Nc2ccc(OCc3ccccc3)cc2)cc1NS(C)(=O)=O	n	88.1	n	n
COc1ccc([N+](=O)[O-])c(S(=O)(=O)c2ccc(Cl)cc2)n1	n	104.0	n	81.6
Fc1ccc(CSc2nnc(-c3ccncc3)s2)cc1	n	101.0	n	n
CNc1ccccc1C(=O)NN	n	n	n	n
CC(=O)Nc1ccc(F)cc1NC=C(C#N)C#N	n	n	n	n
O=C(NCc1ccc(Cl)cc1Cl)c1cccnc1OCC(F)(F)F	n	n	n	n
Oc1c(Cl)c2nc3ccccc3nc2c2ccccc12	n	n	n	n
COc1ccc(C(=O)NNc2c([N+](=O)[O-])cc(C(F)(F)F)cc2[N+](=O)[O-])cc1	n	n	n	n
COc1cc(C(=O)NC(=S)Nc2nc(-c3ccc(F)cc3)cs2)cc(OC)c1OC	n	n	n	n
